Data as given in PubChem BioAssay (Tox21).
Inconclusive results are not listed. Unmarked numbers belong to inactive results. Calls of active or inactive are those of the source. The call rests on the fitted dose curve; in most records, active means well fitted cell-killing curve with a large enough effect in the repeat runs; inconclusive means weak or mixed curves, or effect the other way; inactive means no such curve, though single readings can be large or run the other way.

Assay: qHTS assay to identify aromatase inhibitors - cell viability counter screen (AID 743084);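 further: cells stimulated with testosterone during compound exposure; nearly all actives have a fitted effect of over 55% in size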
Conditions: MCF-7 aro ERE viability, CellTiter-Fluor, 24 h; series mostly up to 70.3 µM; activity change, negative = cytotoxicity: at the top concentration
On the % scale 0 is the no-effect control and ±100 the full control effect; potency means the concentration at half of the fitted maximal effect.

SMILES	Potency	activity change, negative = cytotoxicity
CC(C)(S)C(=O)N[C@@H](CS)C(=O)O	inactive	
C[S+](C)CCC(N)C(=O)O (stereo unspecified)		-1%
CC(C)(C)c1ccc2c(S(=O)(=O)O)c(C(C)(C)C)ccc2c1	inactive	
CC(=O)NC[C@H]1CN(c2ccc(N3CCOCC3)c(F)c2)C(=O)O1		-6.13%
CC(=O)O[C@H]1C[C@@H]2CC[C@@H]3[C@H](CC[C@@]4(C)[C@H]3C[C@H]([N+]3(C)CCCCC3)[C@@H]4OC(C)=O)[C@@]2(C)C[C@@H]1[N+]1(C)CCCCC1		2.32%
N#Cc1c(N(CC(=O)O)CC(=O)O)sc(C(=O)O)c1CC(=O)O		8.35%
CC[C@H]1OC(=O)C[C@@H](O)[C@H](C)[C@@H](O[C@@H]2O[C@H](C)[C@@H](O[C@H]3C[C@@](C)(O)[C@@H](O)[C@H](C)O3)[C@H](N(C)C)[C@H]2O)[C@@H](CC=O)C[C@@H](C)C(=O)/C=C/C(C)=C/[C@@H]1CO[C@@H]1O[C@H](C)[C@@H](O)[C@@H](OC)[C@H]1OC	inactive	
COC1=C(OC)C(=O)C(C/C=C(\C)CC/C=C(\C)CC/C=C(\C)CC/C=C(\C)CC/C=C(\C)CC/C=C(\C)CC/C=C(\C)CC/C=C(\C)CC/C=C(\C)CCC=C(C)C)=C(C)C1=O	inactive	
CCC[C@@H]1C[C@@H](C(=O)N[C@@H]([C@H]2O[C@H](SC)[C@H](OP(=O)(O)O)[C@@H](O)[C@H]2O)[C@H](C)Cl)N(C)C1	inactive	
CC1=C(/C=C/C(C)=C/C=C/C(C)=C/C=C/C=C(C)/C=C/C=C(C)/C=C/C2=C(C)CCCC2(C)C)C(C)(C)CCC1		10.9%
C[N+](C)(C)CCOP(=O)(O)OP(=O)([O-])OC[C@H]1O[C@@H](n2ccc(N)nc2=O)[C@H](O)[C@@H]1O	inactive	
NC(=O)C1c2ccccc2CCc2ccccc21		4.38%
CO/N=C(\C(=O)N[C@@H]1C(=O)N2C(C(=O)[O-])=C(C[n+]3ccc(N)n3CCO)CS[C@H]12)c1csc(N)n1		-0.858%
CC(=O)OCC1=C(C(=O)O)N2C(=O)[C@@H](NC(=O)Cc3ccccc3)[C@H]2SC1		2.65%
CS(=O)(=O)c1ccc([C@@H](O)[C@@H](COC(=O)CN)NC(=O)C(Cl)Cl)cc1		2.18%
Cc1cccc(C)c1NC(=O)C1CCCCN1C (stereo unspecified)		-2.94%
CC(=NCc1ccccc1)c1ccccc1O		13.5%
CSCC[C@H](NC(=O)[C@H](Cc1ccc(OS(=O)(=O)O)cc1)NC(=O)[C@@H](N)CC(=O)O)C(=O)NCC(=O)N[C@@H](Cc1c[nH]c2ccccc12)C(=O)N[C@@H](CCSC)C(=O)N[C@@H](CC(=O)O)C(=O)N[C@@H](Cc1ccccc1)C(N)=O	inactive	

SMILES	Potency	activity change, negative = cytotoxicity
O=C[C@H](O)[C@@H](O)[C@@H](O)[C@H](O)CO		19.6%
COC(=O)[C@H]1[C@H]2C[C@H]3c4[nH]c5ccccc5c4CCN3C[C@H]2CC[C@@H]1O		7.5%
CCOC(=O)[C@H](CCc1ccccc1)N[C@@H](C)C(=O)N1[C@H](C(=O)O)C[C@H]2CCCC[C@@H]21	inactive	
CC(C)CCC[C@@H](C)[C@H]1CC[C@H]2[C@@H]3CC=C4C[C@@H](O)CC[C@]4(C)[C@H]3CC[C@]12C		-7.97%
C=CC[N@@+]12CC[C@@]34c5ccccc5N5/C=C6/[C@H]7C[C@H]8[C@@]9(CC[N@@+]8(CC=C)C/C7=C/CO)c7ccccc7N(/C=C(/[C@@H](C[C@@H]31)/C(=C\CO)C2)[C@H]54)[C@@H]69		-0.505% [at 32.5 µM]
CC(=O)Oc1cc(C(F)(F)F)ccc1C(=O)O		13.8% [at 32.5 µM]
O=c1[nH]c(=O)n([C@H]2C[C@H](O)[C@@H](CO)O2)cc1/C=C/Br		2.15%
CC(C)=CCC/C(C)=C/CC/C(C)=C/CC/C=C(\C)CC/C=C(\C)CCC=C(C)C	inactive	
Cc1cc(-c2ccc(N=Nc3ccc4c(S(=O)(=O)O)cc(S(=O)(=O)O)c(N)c4c3O)c(C)c2)ccc1N=Nc1ccc2c(S(=O)(=O)O)cc(S(=O)(=O)O)c(N)c2c1O	23.7 µM (active)	
O=C1CCC(c2ccc(-n3ccnc3)cc2)=NN1		4.76%
C=CC1=C(C(=O)O)N2C(=O)[C@@H](NC(=O)/C(=N\O)c3csc(N)n3)[C@H]2SC1 (stereo in doubt)	inactive	
CCCCC[C@H](O)/C=C/[C@@H]1[C@@H](C/C=C\CCCC(=O)O)[C@@H](O)C[C@H]1O	inactive	
COc1ccc(/C=N/NC(=O)c2ccncc2)c(C(=O)O)c1OC		7.84%
O=P(O)(O)OP(=O)(O)OP(=O)(O)O		29.4%
C[S+](CC[C@H](N)C(=O)O)C[C@H]1O[C@@H](n2cnc3c(N)ncnc32)[C@H](O)[C@@H]1O (stereo partly specified)	inactive	
CCN(CC)CCOC[C@H]1O[C@@H](O)[C@H](OCCN(CC)CC)[C@@H](O)[C@@H]1O		-0.424%
CC(C)C[C@H](NC(=O)[C@@H](COC(C)(C)C)NC(=O)[C@H](Cc1ccc(O)cc1)NC(=O)[C@H](CO)NC(=O)[C@H](Cc1c[nH]c2ccccc12)NC(=O)[C@H](Cc1cnc[nH]1)NC(=O)[C@@H]1CCC(=O)N1)C(=O)N[C@@H](CCCN=C(N)N)C(=O)N1CCC[C@H]1C(=O)NNC(N)=O	inactive	
CC/C(=C(/CC)c1ccc(OP(=O)(O)O)cc1)c1ccc(OP(=O)(O)O)cc1		6.01%
